Experimental data published in PubChem BioAssay (NCI).
About 79,000 compounds went through this panel and 15% of them were active in at least one assay; those are over-represented in the sample as a whole. Active and inactive are the calls of the source. Cut-off read from the data, not from the text of the source: active = growth inhibition above about 70%; inactive = the rest.

Assay: NCI Yeast Anticancer Drug Screen. Data for the rad50EPP+ strain (AID 151);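 note: 0% = growth of vehicle-treated control cultures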
Conditions: S. cerevisiae rad50 mutant strain, at 11.0 µM, active compounds read high
Summary of the method: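 In this screen, rad50EPP+ yeast were exposed to compounds. Growth inhibition was scored against vehicle-treated controls.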

**Q.** Which growth inhibition does the source give for `O=Cc1ccccc1B(O)O` here?
**A.** 94% (active)

**Q.** With `O=C(O)[C@H]1[C@@H](C2CCCCC2)O[C@@H](C2CCCCC2)O[C@H]1C(F)(F)F` as the compound, how does the growth inhibition read?
**A.** 2% (inactive)

**Q.** Which growth inhibition does the source give for `N#C/C(=C1C=C/C(=N\O)C(Cl)=C\1)c1ccccc1` here?
**A.** 26% (inactive)

**Q.** With `Nc1nc(Nc2ccccc2)nc(Nc2ccccc2)n1` as the compound, how does the growth inhibition read?
**A.** 21% (inactive)

**Q.** Which growth inhibition does the source give for `COc1ccc(/C=C2\S/C(=N/Nc3nc(-c4ccccc4)cs3)NC2=O)cc1OC` here?
**A.** 93% (active)

**Q.** For `CC(O)CN1C(=O)c2cccc3cc([N+](=O)[O-])cc(c23)C1=O` (stereo not given), which growth inhibition is on record?
**A.** 18% (inactive)

**Q.** With `Cn1c(COc2ccc(/C=N/NC(=O)CCC(=O)N/N=C/c3ccc(OCc4c[n+]5ccccc5n4C)cc3)cc2)c[n+]2ccccc12` as the compound, how does the growth inhibition read?
**A.** -18% (inactive)

**Q.** With `O=S(=O)(CCC[C@H]1[C@@H](CCOCc2ccccc2)C2CCCN1O2)c1ccccc1` (stereo not given in full) as the compound, how does the growth inhibition read?
**A.** 2% (inactive)

**Q.** For `CCC(C)/C(C)=N/NC(N)=O` (stereo not given), which growth inhibition is on record?
**A.** -3% (inactive)

**Q.** With `Nc1c([N+](=O)[O-])cc2c3c(cccc13)CC2` as the compound, how does the growth inhibition read?
**A.** 63% (inactive)

**Q.** With `NCC(O)CSCc1ccc(Cl)cc1` (stereo not given) as the compound, how does the growth inhibition read?
**A.** 1% (inactive)

**Q.** For `[O-]c1c2cc(-[n+]3c(-c4ccccc4)cc(-c4ccccc4)cc3-c3ccccc3)cc1COCCOCCOCCOCCOC2`, which growth inhibition is on record?
**A.** 5% (inactive)

**Q.** With `C[Si](C)(C)Cc1ccccc1C(=O)O` as the compound, how does the growth inhibition read?
**A.** 0% (inactive)

Same assay, conditions: S. cerevisiae rad50 mutant strain, at 33.0 µM, active compounds read high

**Q.** For `O=Cc1ccccc1B(O)O`, which growth inhibition is on record?
**A.** 97% (active)

**Q.** For `O=C(O)[C@H]1[C@@H](C2CCCCC2)O[C@@H](C2CCCCC2)O[C@H]1C(F)(F)F`, which growth inhibition is on record?
**A.** -2% (inactive)

**Q.** For `N#C/C(=C1C=C/C(=N\O)C(Cl)=C\1)c1ccccc1`, which growth inhibition is on record?
**A.** 21% (inactive)

**Q.** Which growth inhibition does the source give for `Nc1nc(Nc2ccccc2)nc(Nc2ccccc2)n1` here?
**A.** 28% (inactive)

**Q.** For `COc1ccc(/C=C2\S/C(=N/Nc3nc(-c4ccccc4)cs3)NC2=O)cc1OC`, which growth inhibition is on record?
**A.** 97% (active)

**Q.** With `CC(O)CN1C(=O)c2cccc3cc([N+](=O)[O-])cc(c23)C1=O` (stereo not given) as the compound, how does the growth inhibition read?
**A.** 55% (inactive)

**Q.** For `Cn1c(COc2ccc(/C=N/NC(=O)CCC(=O)N/N=C/c3ccc(OCc4c[n+]5ccccc5n4C)cc3)cc2)c[n+]2ccccc12`, which growth inhibition is on record?
**A.** -18% (inactive)

**Q.** With `O=S(=O)(CCC[C@H]1[C@@H](CCOCc2ccccc2)C2CCCN1O2)c1ccccc1` (stereo not given in full) as the compound, how does the growth inhibition read?
**A.** 2% (inactive)

**Q.** With `CCC(C)/C(C)=N/NC(N)=O` (stereo not given) as the compound, how does the growth inhibition read?
**A.** -9% (inactive)

**Q.** For `Nc1c([N+](=O)[O-])cc2c3c(cccc13)CC2`, which growth inhibition is on record?
**A.** 74% (active)

**Q.** For `NCC(O)CSCc1ccc(Cl)cc1` (stereo not given), which growth inhibition is on record?
**A.** -5% (inactive)

**Q.** With `[O-]c1c2cc(-[n+]3c(-c4ccccc4)cc(-c4ccccc4)cc3-c3ccccc3)cc1COCCOCCOCCOCCOC2` as the compound, how does the growth inhibition read?
**A.** 31% (inactive)

**Q.** For `C[Si](C)(C)Cc1ccccc1C(=O)O`, which growth inhibition is on record?
**A.** 4% (inactive)

Same assay, conditions: S. cerevisiae rad50 mutant strain, at 100.0 µM, active compounds read high

**Q.** For `O=Cc1ccccc1B(O)O`, which growth inhibition is on record?
**A.** 99% (active)

**Q.** For `O=C(O)[C@H]1[C@@H](C2CCCCC2)O[C@@H](C2CCCCC2)O[C@H]1C(F)(F)F`, which growth inhibition is on record?
**A.** -3% (inactive)

**Q.** With `N#C/C(=C1C=C/C(=N\O)C(Cl)=C\1)c1ccccc1` as the compound, how does the growth inhibition read?
**A.** 24% (inactive)

**Q.** For `Nc1nc(Nc2ccccc2)nc(Nc2ccccc2)n1`, which growth inhibition is on record?
**A.** 50% (inactive)

**Q.** With `COc1ccc(/C=C2\S/C(=N/Nc3nc(-c4ccccc4)cs3)NC2=O)cc1OC` as the compound, how does the growth inhibition read?
**A.** 97% (active)

**Q.** With `CC(O)CN1C(=O)c2cccc3cc([N+](=O)[O-])cc(c23)C1=O` (stereo not given) as the compound, how does the growth inhibition read?
**A.** 60% (inactive)

**Q.** Which growth inhibition does the source give for `Cn1c(COc2ccc(/C=N/NC(=O)CCC(=O)N/N=C/c3ccc(OCc4c[n+]5ccccc5n4C)cc3)cc2)c[n+]2ccccc12` here?
**A.** 45% (inactive)

**Q.** Which growth inhibition does the source give for `O=S(=O)(CCC[C@H]1[C@@H](CCOCc2ccccc2)C2CCCN1O2)c1ccccc1` (stereo not given in full) here?
**A.** 4% (inactive)

**Q.** For `CCC(C)/C(C)=N/NC(N)=O` (stereo not given), which growth inhibition is on record?
**A.** -14% (inactive)

**Q.** Which growth inhibition does the source give for `Nc1c([N+](=O)[O-])cc2c3c(cccc13)CC2` here?
**A.** 71% (active)

**Q.** Which growth inhibition does the source give for `NCC(O)CSCc1ccc(Cl)cc1` (stereo not given) here?
**A.** -2% (inactive)

**Q.** Which growth inhibition does the source give for `[O-]c1c2cc(-[n+]3c(-c4ccccc4)cc(-c4ccccc4)cc3-c3ccccc3)cc1COCCOCCOCCOCCOC2` here?
**A.** 66% (inactive)

**Q.** With `C[Si](C)(C)Cc1ccccc1C(=O)O` as the compound, how does the growth inhibition read?
**A.** 3% (inactive)

Assay: NCI Yeast Anticancer Drug Screen. Data for the mgt1 strain (AID 153)
Conditions: S. cerevisiae mgt1 mutant growth inhibition; at 1.2 µM; active compounds read high
Summary of the method: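 mgt1 strain exposed; growth vs vehicle control recorded as inhibition.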

**Q.** Which growth inhibition does the source give for `COc1ccc(/C=C2\CCc3ccccc3C2=O)cc1OC` here?
**A.** 2% (inactive)

**Q.** With `O=Cc1ccccc1B(O)O` as the compound, how does the growth inhibition read?
**A.** 0% (inactive)

**Q.** With `CC(=O)CC[N+](C)(C)C` as the compound, how does the growth inhibition read?
**A.** -29% (inactive)

**Q.** For `O=C(O)[C@H]1[C@@H](C2CCCCC2)O[C@@H](C2CCCCC2)O[C@H]1C(F)(F)F`, which growth inhibition is on record?
**A.** 0% (inactive)

**Q.** With `CCCCOc1ccc(Nc2c3ccccc3nc3ccccc23)cc1` as the compound, how does the growth inhibition read?
**A.** -27% (inactive)

**Q.** With `N#C/C(=C1C=C/C(=N\O)C(Cl)=C\1)c1ccccc1` as the compound, how does the growth inhibition read?
**A.** -3% (inactive)

**Q.** Which growth inhibition does the source give for `COc1ccc(C(=O)OCCc2ccccc2)cc1` here?
**A.** -4% (inactive)

**Q.** For `Cc1c2ccncc2c(C)c2c1oc1ccccc12`, which growth inhibition is on record?
**A.** -1% (inactive)

**Q.** With `CCCC#CCOC(=O)c1cc([N+](=O)[O-])cc([N+](=O)[O-])c1` as the compound, how does the growth inhibition read?
**A.** -5% (inactive)

**Q.** For `Nc1nc(Nc2ccccc2)nc(Nc2ccccc2)n1`, which growth inhibition is on record?
**A.** -1% (inactive)

**Q.** With `COc1ccc(/C=C2\S/C(=N/Nc3nc(-c4ccccc4)cs3)NC2=O)cc1OC` as the compound, how does the growth inhibition read?
**A.** 92% (active)

**Q.** Which growth inhibition does the source give for `CC(O)CN1C(=O)c2cccc3cc([N+](=O)[O-])cc(c23)C1=O` (stereo not given) here?
**A.** -23% (inactive)

**Q.** Which growth inhibition does the source give for `Cn1c(COc2ccc(/C=N/NC(=O)CCC(=O)N/N=C/c3ccc(OCc4c[n+]5ccccc5n4C)cc3)cc2)c[n+]2ccccc12` here?
**A.** 4% (inactive)

**Q.** Which growth inhibition does the source give for `COC1=C(N=[N+]=[N-])C(=O)c2ncccc2C1=O` here?
**A.** 10% (inactive)

**Q.** With `CCN(CC)c1ccc(N=Nc2cc(S(=O)(=O)O)ccc2O)c(O)c1` as the compound, how does the growth inhibition read?
**A.** 3% (inactive)

**Q.** For `O=C1C(C(O)(C(F)(F)F)C(F)(F)F)CCC1C(O)(C(F)(F)F)C(F)(F)F` (stereo not given), which growth inhibition is on record?
**A.** 1% (inactive)

**Q.** With `CN(C)CCNC(=O)c1cccc2nc3c(ccc4ccccc43)nc12` as the compound, how does the growth inhibition read?
**A.** -1% (inactive)

**Q.** Which growth inhibition does the source give for `CCC(C)/C(C)=N/NC(N)=O` (stereo not given) here?
**A.** 0% (inactive)

**Q.** For `Nc1c([N+](=O)[O-])cc2c3c(cccc13)CC2`, which growth inhibition is on record?
**A.** 5% (inactive)

**Q.** Which growth inhibition does the source give for `CC1=Cc2ccc(C)cc2C(=O)C1=O` here?
**A.** 27% (inactive)

**Q.** For `C=Cc1c(C)c(O)cc2c1-c1ccc(O)c(C)c1CC2`, which growth inhibition is on record?
**A.** -18% (inactive)

**Q.** With `NCC(O)CSCc1ccc(Cl)cc1` (stereo not given) as the compound, how does the growth inhibition read?
**A.** -4% (inactive)

**Q.** With `C[n+]1c(-c2ccc(NC(=O)c3ccc(C(=O)Nc4ccc(-c5cn6ccccc6[n+]5C)cc4)cc3)cc2)cn2ccccc21` as the compound, how does the growth inhibition read?
**A.** 3% (inactive)

**Q.** For `CNC(=O)OCc1c(COC(=O)NC)c(C)n(-c2ccc(Cl)c(Cl)c2)c1C`, which growth inhibition is on record?
**A.** -35% (inactive)

**Q.** Which growth inhibition does the source give for `[O-]c1c2cc(-[n+]3c(-c4ccccc4)cc(-c4ccccc4)cc3-c3ccccc3)cc1COCCOCCOCCOCCOC2` here?
**A.** -7% (inactive)

**Q.** With `C[Si](C)(C)Cc1ccccc1C(=O)O` as the compound, how does the growth inhibition read?
**A.** 1% (inactive)
